For this assay, the target named is Coelenterazine h 2-monooxygenase (Renilla reniformis) (UniProt P27652). Kind of assay: qHTS Assay for Inhibitors of Sea Pansy Luciferase from the GSK Published Protein Kinase Inhibitor Set. Particulars: purified Renilla luciferase, luminescence; series mostly up to 57.5 µM. From the text: FLuc (firefly luciferase) is the prototypical bioluminescent reporter gene from Photinus pyralis.[1] The enzyme catalyzes the oxidation luciferin via luciferin-AMP to produce light. FLuc is used in cell-based reporter gene-based assays for screening small molecule chemical libraries. However, small molecule luciferase inhibitors present in most large chemical libraries are often enriched in the output of high throughput screens using this reporter sometimes complicating interpretation and candidate selection.
Coelenterazine h 2-monooxygenase (Renilla reniformis), sequence (P27652 whole entry, looked up): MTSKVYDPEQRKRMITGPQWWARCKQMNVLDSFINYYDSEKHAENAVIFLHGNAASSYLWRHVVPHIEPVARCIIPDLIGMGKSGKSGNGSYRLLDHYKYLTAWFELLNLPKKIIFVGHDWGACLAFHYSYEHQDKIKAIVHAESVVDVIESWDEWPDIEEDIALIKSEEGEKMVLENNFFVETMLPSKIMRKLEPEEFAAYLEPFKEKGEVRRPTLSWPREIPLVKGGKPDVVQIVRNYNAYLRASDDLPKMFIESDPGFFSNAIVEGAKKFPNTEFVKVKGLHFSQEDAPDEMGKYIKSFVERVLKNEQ
RLuc is a bioluminescent reporter gene luciferase from Renilla reniformis, also known as the sea pansy. RLuc uses the luciferin substrate coelenterazine. […]
Three microliters containing renilla luciferase substrate in buffer (final concentrations: 50mM Tris acetate, pH 7.5, 100uM NaCl, 0.01% Tween-20, 0.05% BSA, 5uM coelenterazine h) are dispensed into each well of a Greiner white, solid-bottom 1536-well format plate using a flying reagent dispenser (FRD). These assay plates were then treated with 23nL of compound or DMSO using a Kalypsys pin tool, which allows for delivery of a 7-point interplate titration of each compound to the assay plate (quantitative HTS), with final compound concentrations ranging from approximately 60uM to 300pM. […] Luciferase activity was then measured using an Envision plate reader (PerkinElmer), with an average incubation time of 2 min.
(In general: qHTS replaces the single test concentration by a dilution series.)

This passage reports outcome results from PubChem BioAssay AID652015 (National Center for Advancing Translational Sciences (NCATS), 2013).

Each structure is given as a SMILES string. Results filed as inconclusive are left out. The source made the active and inactive calls. Calls follow the shape of the dose curve; as a rule, active = well fitted inhibition curve with a large enough effect; inconclusive = small, poorly fitted or top-dose-only effect; inactive = no such curve, though single readings can be large or run the other way.

As for `CNC(=O)Oc1cc(C)c(C=Cc2cncc(C(=O)NC)c2)c(C)c1`, the call was inactive.
